Data reported in PubChem BioAssay (NCI).
Compounds without any hit were thinned out: in the full panel of roughly 83,000, 20% have a hit.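 How to read the values: 0–100, growth inhibition (40 = 60% inhibited); 0, no net growth; -100 to 0, cell death (-40 = 40% of starting cells died; -100 = all dead).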 Values without a mark were called inactive. Calls of active or inactive are those of the source. The calls were made as follows: active = growth percent below 10; inactive = the rest.

Columns and labels:
Assay in all cases: NCI-60 one-dose screen, 48 h (100 = growth as untreated, 0 = no growth, -100 = all killed)
Conditions in all cases: 10 µM unless noted
[1] = system: T-47D breast
[2] = system: BT-549 breast
[3] = system: MDA-MB-435 melanoma
[4] = system: SW-620 colon
[5] = system: MCF7 breast
[6] = system: HCT-116 colon
[7] = system: HCC-2998 colon
[8] = system: KM12 colon

Row | Structure (SMILES) | growth [1] | growth [2] | growth [3] | growth [4] | growth [5] | growth [6] | growth [7] | growth [8]
1 | Cn1c2c(Cl)c(Cl)ccc2c2cc(N)[nH]c(=O)c21 | 79.7% | 64.2% | 107% | 77.8% | 72.4% | 83.1% | 85% | 94.2%
2 | O=C1Nc2c(ccc(Cl)c2Cl)/C1=C/c1ccc(O)cc1 | 61.2% | 82.3% | 101% | 79.1% | 54.1% | 72.6% | 80.5% | 85.9%
3 | Cc1c(C2=CCCCC2)c2ccccn2c1C(=O)c1cccc(S(=O)(=O)N2CCOCC2)c1 | 79.3% | 54.8% | 62.5% | 98.2% | 93.4% | 43% | 82.2% | 72.3%
4 | Cc1nc2sc(C(=O)Nc3cccc(Br)c3)c(N)c2cc1C(=O)c1ccc(C(F)(F)F)cc1 | 95.1% | 95.7% | 87.9% | 72.2% | 70% | 56.1% | 86.9% | 84.8%
5 | Clc1ccc(N2N=C(c3cccc(Nc4ccncc4)c3)CC2c2ccc(Br)cc2)cc1 (stereo not given) | 48.7% | 116% | -83.1% (active) | -68.1% (active) | -51.5% (active) | 105% | -67.7% (active) | -51% (active)
6 | O=C(Nc1cccc(Cl)c1)c1cc(Cl)ccc1O | -11.9% (active) | -6.47% (active) | 5.73% (active) | 6.44% (active) | 4.21% (active) | 6.01% (active) |  | 5.13% (active)
7 | CCCCCCCCCCN=C(N)N=C(N)N | 29.4% | 15.6% | 37.7% | 58.5% | 32.9% | 41.9% | 49.5% | 28.5%
8 | CC1=CC[C@@H]2CC[C@]3(C)[C@H](CC[C@@H]4[C@@]5(C)CCCNC(C)(C)[C@@H]5CC[C@]43C)[C@H]2[C@@H]1C | 65% | 97.1% | -17.3% (active) | -66.3% (active) | -28.2% (active) | -32.1% (active) | -51.5% (active) | -53% (active)
9 | COc1ccc(C2=C(c3ccccc3)c3ccc(OC(C)=O)cc3OC2(C)C)cc1 | 83.9% | 140% | 80.5% | 82.1% | 93.9% |  | 86.5% | 52.7%
10 | COc1cc2oc(-c3cccc(C(=O)Nc4ccc(Cl)cc4)c3)cc(=O)c2c(OC)c1OC | 24.2% | 38.5% | 37.5% | 50.4% | 17.2% | 15.3% | 22.6% | 26.3%
11 | O=C(CN1CCOCC1)Nc1ccc2ncnc(Nc3ccc(Oc4cccc(F)c4)c(Cl)c3)c2c1 | 23.9% | 86.2% | 85.4% | 100% | 71.1% | 73.5% | 101% | 90.1%
12 | O=c1[nH]c(=O)[nH]c(=S)[nH]1 | 98.9% | 103% | 103% | 102% | 97.8% | 98.5% |  | 102%
13 | CSc1nc(O)c(-c2ccccc2)c(=O)[nH]1 | 100% | 103% | 101% | 98.8% | 96.3% | 99.4% |  | 103%
14 | Cc1ccc(Nc2cc(=S)nc(N)[nH]2)cc1C | 89.2% | 95.9% | 103% | 96.7% | 88.5% | 90.1% |  | 102%
15 | CCc1c(Nc2ccc(C)cc2)nc(N)[nH]c1=O | 96.4% | 101% | 106% | 109% | 93.7% | 98.6% |  | 102%
16 | CC1(C)CN(Cc2ccccc2)CCN1Cc1ccccc1 | 100% | 109% | 104% | 97.6% | 114% | 101% | 106% | 104%
17 | CC1=CC2(C)/C=C(C)/C=C\CC(O)/C=C3/C=CC(=C4C(=O)OC2(CC1C)C4=O)OC3 (stereo not given) | -33.9% (active) | -17.1% (active) | -50.1% (active) | -88.5% (active) | -21.9% (active) | -100% (active) |  | 10.2%
18 | COc1ccc(-c2cnc(N)nc2-c2ccc(OC)cc2O)cc1 | 93.7% | 115% | 101% | 95.7% | 95.4% |  | 103% | 45.5%

Row | Structure (SMILES) | growth [1] | growth [2] | growth [3] | growth [4] | growth [5] | growth [6] | growth [7] | growth [8]
19 | CCC1(CC)NC(=O)c2c(c3ccc(Cl)c(Cl)c3n2C)C1C#N (stereo not given) | 78.5% | 90.6% | 99.2% | 102% | 97.9% | 76.3% | 97.5% | 99.4%
20 | CC(C)Sc1nc(NN)c(C#N)c(-c2ccccc2)n1 | 90.4% | 79.3% | 103% | 94.9% | 90.9% |  | 100% | 101%
21 | CCNC(=S)NNC(=O)c1cc2ccc1CCc1ccc(cc1)CC2 | 95.8% | 102% | 100% |  | 93.6% | 92.5% | 103% | 102%
22 | CC(=O)OCCCCCNc1ccccc1 | 103% | 102% | 111% | 101% | 109% |  | 107% | 94.6%
23 | CC(=O)N1N=C(c2cccc(Nc3ccncc3)c2)CC1c1ccccc1 (stereo not given) | 80.4% | 58.2% | 89.1% | 93.6% | 81.3% |  | 103% | 101%
24 | Clc1nc(Nc2ccccc2)nc(Nc2ccccc2)n1 | 76.1% | 90.5% | 108% | 108% | 92.4% |  | 93.3% | 102%
25 | Fc1ccc(-n2cc(COc3ncnc4sc5c(c34)CCCC5)nn2)cc1Cl | 95.1% | 103% | 99% | 101% | 95% |  | 114% | 105%
26 | COc1ccc(-c2nc(N/N=C/c3ccco3)nc(N3CCOCC3)c2C#N)cc1 | 54.2% | 78.5% | 91.7% |  | 35.2% | 89.1% | 92.2% | 86.7%
27 | Cn1/c(=N/NC(N)=S)ccc2ccccc21 | 52.9% | 100% | 99.8% | 84.5% | 37.4% |  | 112% | 103%
28 | O=C1CCCCCCCCC(O)C(O)CCCC(c2cccs2)O1 (stereo not given) | 71.8% | 122% | 99.3% |  | 95.9% | 89.8% | 118% | 100%
29 | CCc1c(Nc2ccc(C)cc2)[nH]c(N)nc1=S | 90.1% | 100% | 104% | 107% | 91.3% |  |  | 104%
30 | CN1C2CCC1CN(c1cnc(C(=O)Nc3cc(F)cc4cccnc34)cn1)C2 | 36% | 70.7% | 55.9% | 36.2% | 5.77% (active) |  | 83.1% | 76.9%
31 | C(=C\c1n(Cc2ccc3ccccc3c2)c(-c2ccccc2)c(-c2ccccc2)[n+]1Cc1ccc2ccccc2c1)/c1ccccc1 | -74.8% (active) | -83.2% (active) | -92% (active) | -86.9% (active) | -64.1% (active) |  | -91.4% (active) | -83.5% (active)
32 | CO[C@@H]1[C@H](N(C)C(=O)c2ccccc2)C[C@@H]2O[C@]1(C)n1c3ccccc3c3c4c(c5c6ccccc6n2c5c31)C(=O)NC4=O | 40.5% | 45% | 45.9% | 18.6% | 42% |  | 61.9% | 21.8%
33 | OC1(c2ccc(Cl)c(C(F)(F)F)c2)CCN(CCCC(c2ccc(F)cc2)c2ccc(F)cc2)CC1 | -62.1% (active) | -92.8% (active) | -91.6% (active) |  | -90.3% (active) | -92.3% (active) | -97.2% (active) | -99.2% (active)
34 | COc1ccc2nc(N=Nc3c(O)ccc4ccccc34)sc2c1 | 27.3% | 53.3% | 45.1% | 35.8% | 13.9% |  | 45.9% | 32.3%
35 | Nc1nnc2cc(Cl)ccc2n1 | 93.1% | 114% | 106% | 96.5% | 88.7% |  | 110% | 97%
